Compound activity (PubChem BioAssay)
VLA-4 inh: inhibition in a human VLA-4 binding assay | P13612 | VLA-4 expressing cells, ligand binding flow cytometry | inhibition, % (about 7 µM as worked out from the volumes in the protocol) | 0.2% of 330,000 active | AID 2557; in the data active = inhibition above about 50%
A3A deaminase: inhibitors of human APOBEC3A DNA deaminase; P31941; recombinant A3A, FAM/TAMRA ssDNA deamination fluorescence; inhibition, % at 20 µM; 0.41% of 330,000 active;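 active = at least 40% inhibition at 20 µM here, with at most 30% in a related deaminase screen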
A3G deaminase: blocks human APOBEC3G single-stranded DNA deamination; Q9HC16; recombinant A3G, ssDNA deamination FAM/TAMRA fluorescence; inhibition, % at 20 µM; 0.28% of 330,000 active;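 active = inhibition of at least 40% at 20 µM, with no more than 30% in the related APOBEC3A deaminase screen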
GRK2 aptamer HTS: inhibitors of human GRK2 displacing RNA aptamer. 0.59% of 330,000 active. AID 488847. inhibition of aptamer binding, % at 10 µM. bead flow cytometry, FAM-aptamer displacement from GRK2. P25098;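 active = inhibition of aptamer binding above 40%, roughly 3 SD of noise, on plates passing a quality check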;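 also: median bead fluorescence of bound FAM aptamer so fluorescent compounds give negative values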
VLA-4 allo CP: confirmation of allosteric modulators of human VLA-4 integrin; shares compounds with VLA-4 inh; inhibition, % at 6.7 µM; 2% of 1,300 active; U937 cells, HUTS-21 LIBS mAb binding, flow cytometry; LDV ligand present at threefold Kd; in the data active = inhibition above about 40%
A number is an active result; - = inactive; . = no result shown. Most compounds without a hit are left out; they make up all but 1.4% or so of the library.

SMILES	VLA-4 inh	A3A deaminase	A3G deaminase	GRK2 aptamer HTS	VLA-4 allo CP
CCOC(=O)c1[nH]c(COC(=O)c2ccccc2NC(=O)c2ccco2)c(C(=O)OCC)c1C	-	-	-	-	.
CCOC(=O)Cn1cnc2c(nnn2-c2cccc(OC)c2)c1=O	-	-	-	-	-
COc1ccccc1C(=O)NCCC(=O)N(C)CC(=O)Nc1ccc(N2CCOCC2)cc1	-	-	-	-	.
CCCOc1ncnc2c1[nH]c1ccc(OC)cc12	-	-	-	-	-
OCC1OC(n2cnc3c(NCCc4ccccc4)ncnc32)C(O)C1O (stereo not drawn)	-	-	-	-	-
CN(C)/C(=C\C(=O)c1ccccc1)C(=O)c1ccccc1	.	.	.	.	-
COc1ccc(-c2cn3c(C)c(C(=O)Nc4ccncc4)sc3n2)cc1	-	-	-	-	.
CCOC(=O)c1c(C)[nH]c(C(=O)COC(=O)CSC)c1C	91.4	-	-	-	-
CCOC(=O)C1(S(=O)(=O)c2ccc(Cl)cc2)CCN(Cc2ccc(Cl)cc2)CC1	59.2	-	-	-	-
COc1ccc2[nH]c(=O)c(-c3noc(-c4ccccc4)n3)cc2c1	96.0	-	-	-	-
NC(=O)Cn1cc(C(=O)C(=O)N2CCOCC2)c2ccccc21	-	-	-	-	-
O=C(CCSc1nnc(-c2ccncc2)o1)Nc1ccc(Cl)cc1	50.5	-	-	-	-
Nc1cccc(S(=O)(=O)Nc2ccccc2)c1	-	-	-	-	-
O=C(NCCc1nc2ccccc2[nH]1)/C(=C/c1ccco1)NC(=O)c1ccc(Br)o1	-	-	-	-	-
Cc1ccc2nc(SCC(=O)c3ccc(Cl)s3)[nH]c2c1	-	-	-	-	.
COc1ccc(C(=O)NC2CCSc3ccccc32)cc1 (stereo not drawn)	-	-	-	-	.
COc1ccc(/C=N/NC(=O)c2cccc(NC(C)=O)c2)c(C(=O)O)c1OC	-	-	-	-	-
O=C(O)c1ccc2c(c1)C(=O)N(c1cccc3ccccc13)C2=O	57.8	-	-	-	-
COc1cc(SC)ccc1C(=O)Nc1ncc(Cl)cc1Cl	54.8	-	-	-	-
COc1ccc(Br)cc1CNC(=O)CCCc1cn(C)c2ccccc12	53.1	-	-	-	-
COc1ccccc1-n1nnnc1SCC(=O)Nc1ccc(C)c(N)c1	54	-	-	-	-
CCc1ccccc1N1CSC2=C(C#N)C(c3ccccc3F)CC(=O)N2C1 (stereo not drawn)	-	-	-	-	.
CCCCOC(=O)C(C#N)c1nc2ccccc2nc1N1CCN(Cc2ccc3c(c2)OCO3)CC1 (stereo not drawn)	-	-	-	-	.
COc1ccccc1N1CCN(CCCNc2cc(=O)n(C)c(=O)n2C)CC1	54.8	-	-	-	-
O=C(Nc1ccc(OC(F)F)cc1)c1cc(S(=O)(=O)N2CCCCC2)ccc1N1CCOCC1	-	-	-	-	-
SMILES	VLA-4 inh	A3A deaminase	A3G deaminase	GRK2 aptamer HTS	VLA-4 allo CP
CC(=O)Nc1ccc(S(=O)(=O)NNC(=O)c2ccc3c(c2)OCO3)cc1	-	-	-	-	.
CC(C)CC(=O)Nc1ccc2c(c1)nc(CCN1CCOCC1)n2C	-	-	-	-	-
Cc1c(O)ccc(NS(=O)(=O)c2ccccc2)c1C	-	-	-	-	-
CCCCC(=O)OCC(=O)c1[nH]c(C)c(C(=O)OCC)c1C	-	-	-	-	-
Cc1nc([N+](=O)[O-])c(NCCO)n1Cc1ccccc1	53.9	-	-	-	-
CCOc1ccccc1N1CCN(C(=O)c2cc(-c3cccnc3)nc3c(Cl)cccc23)CC1	-	-	-	-	.
O=C(CCc1nnc(CCCCc2ccccc2)o1)NCc1cc(F)ccc1F	-	-	-	-	.
Cc1ccc(NC(=O)Cn2cc(C(=O)C3CC3)c3ccccc32)c(C)c1	-	-	-	-	.
Cc1nc(CSc2nnc(C)s2)cs1	-	-	-	-	.
O=C(Nc1ccccc1)Nc1cccc2ccccc12	-	-	-	-	.
FC(F)(F)c1nnc2c(Sc3ccc(Cl)cc3)nc3ccccc3n12	-	-	-	-	.
CCc1ccccc1NC(=O)C1CCN(C(=O)c2cccs2)CC1	-	-	-	-	.
CN1CC(=O)Nc2ccc(Br)cc2C1=O	52.2	-	-	-	-
CCc1ccc2[nH]c(=O)c(CN(Cc3ccccc3)Cc3nnnn3Cc3ccco3)cc2c1	-	-	-	-	.
CCCn1cc(SCC(=O)NCc2ccco2)c2ccccc21	-	-	-	-	.
O=C(NC1CCCCC1)N1CCC(c2nc3ccccc3[nH]2)CC1	-	-	-	-	.
Cn1c(SCC(=O)N2CCN(c3ccccc3)CC2)nnc1-c1ccncc1	-	-	-	-	.
O=C(CN1CCN(c2ccccc2)CC1)NC(=O)NCc1ccco1	-	-	-	-	.
CC(C)OC(=O)c1ccc(NC(=O)c2ccccc2)cc1	-	-	-	-	.
Cc1cccc(NC(=O)Cn2c(=O)oc3ccccc32)c1C	-	-	-	-	-
COCCNC(=O)/C(C#N)=C/c1c(F)cccc1Cl	-	-	-	-	-
COc1ccc(C(=O)OCCc2ccc(O)cc2)cc1	-	-	-	-	.
COC(=O)c1ccc(SC)cn1	-	-	-	-	.
CCCSC1=NN2CCCC(=O)N=C2S1	49.6	-	-	-	-
CNC(=O)CSc1nc2c([nH]c3ccccc32)c(=O)n1CCOC	58.0	-	-	-	-
SMILES	VLA-4 inh	A3A deaminase	A3G deaminase	GRK2 aptamer HTS	VLA-4 allo CP
O=[N+]([O-])c1ccccc1-c1ccc(C(=S)N2CCCCC2)o1	-	-	-	-	.
CC1CCCC(C)N1CCCNC(=O)c1ccc2nc(N3CCOCC3)sc2c1 (stereo not drawn)	-	-	-	-	-
CC1(C)CC(NCCN2CCN(C3=CC(=C(C#N)C#N)CC(C)(C)C3)CC2)=CC(=C(C#N)C#N)C1	49.9	-	-	-	-
Cc1cccc(Cc2c(C)[nH]c(=O)c(C#N)c2C)c1	-	-	-	-	.
CCC(Sc1ccc2nnc(-c3ccc(OC)c(OC)c3)n2n1)C(=O)O (stereo not drawn)	-	-	-	-	-
CCOc1ccc(N(CC(=O)Nc2ccc(C)c(C)c2)S(=O)(=O)c2c(C)[nH]c(=O)[nH]c2=O)cc1	-	-	-	-	-
O=[N+]([O-])c1cc2c(cc1C=Nc1ccccc1)OCO2	50.2	-	-	-	-
Cc1ccc(C(=O)NC(=S)NNC(=O)COc2ccc([N+](=O)[O-])cc2)cc1	-	-	-	-	.
CCOC(=O)C1(S(=O)(=O)c2ccccc2)CCN(Cc2ccc(Cl)cc2)CC1	74.3	-	-	-	-
O=C(CCC(=O)c1ccc(Cl)cc1)NCc1ccccc1	-	-	-	-	.
c1ccc(CCC2CCCCN2Cc2nc(C3CC3)no2)cc1 (stereo not drawn)	-	-	-	-	-
O=C(CSc1nnc(Cc2cc(=O)[nH]c(=O)[nH]2)n1-c1ccc(F)cc1)N1CCCCC1	-	-	-	-	-
CC(=O)c1ccc(NS(=O)(=O)c2ccc(N)cc2)cc1	-	-	-	-	-
